# According to ChEMBL document CHEMBL1157539, “Thousands of chemical starting points for antimalarial lead identification” (Nature, 2010):
# Test system: Plasmodium falciparum
# Experiment: GSK_TCMDC: Inhibition of Plasmodium falciparum Dd2 in whole red blood cells, using parasite LDH activity as an index of growth. Test compounds present at 2uM
# Assay type: functional
row,SMILES,Inhibition [%]
1,CS(=O)(=O)Nc1ccc2[nH]cc(C3CCN(CCCCCNC(=O)/C=C/c4ccc(Cl)c(Cl)c4)CC3)c2c1,0
2,c1cc(-c2nc3ccccc3[nH]2)nc(-c2nc3ccccc3[nH]2)c1,24
3,COc1ccc(O)c(C(=O)c2cc(C(=O)NC3CCCCC3)c(=O)n(C3CCCCC3)c2)c1,62
4,O=S(=O)(Nc1cccc(CCN2CCC(N3CCCCC3)CC2)c1)c1ccc(Oc2ccccc2)nc1,0
5,O=C(O)CCSSc1cccc[n+]1[O-],0
6,CSc1ccc(CN2CCC(NC(=O)c3ccc(-c4cccc(Cl)c4)s3)CC2)cc1.O=C(O)C(F)(F)F,19
7,O=C(CN1CCN(C(=O)c2ccco2)CC1)Nc1ccc(Br)cc1Cl,79
8,CCc1cn2c3c(cc(C(=O)N[C@@H](Cc4ccccc4)[C@H](O)CNCc4ccc(C)cc4)cc13)N(C)S(=O)(=O)CC2.O=CO,98
9,O=C(/C=C/c1ccc(Cl)c(Cl)c1)NCCCCCN1CCC(NC(=O)Nc2ccc(Oc3ccccc3)cc2)C1 (stereo unspecified),6
10,CCN(CC)CCCN(CCCN(CC)CC)c1cc(C)nc(Nc2ccc3cc(Br)ccc3c2)n1.Cl,73
11,Cl.Oc1c(Cl)cc(-c2ccccc2)cc1CNC1CCCCC1,95
12,Cc1ccnc2nc(C(=O)Nc3cc(C(F)(F)F)ccc3N3CCCCC3)nn12,94
13,Cc1cn(CC(=O)Nc2cccc(-c3cccc(-c4nc5cc(C(F)(F)F)ccc5[nH]4)c3)c2)c(=O)[nH]c1=O,51
14,COc1ccc(CN2CCC(N3CCc4cc(NC(=O)c5cc(C)on5)ccc43)C2)cc1Cl (stereo unspecified),91
15,O=C(NC1CCCCC1)C1CCCN(C(=O)c2ccc(O)c(-c3ccc(Cl)c(Cl)c3)c2)C1 (stereo unspecified),42
16,N#Cc1ccc(N/C(=N\c2cccc(Cl)c2Cl)NC2Cc3ccccc3C2)c(O)c1,77
17,CCN(CC)CCOc1ccc(C(O)(C#CC(O)(c2ccc(Br)cc2)c2ccc(OCCN(CC)CC)cc2)c2ccc(Br)cc2)cc1 (stereo unspecified),99
18,CS(=O)(=O)n1c(CN2CCN(c3ncc(C(F)(F)F)cc3Cl)CC2)nc2ccccc21,59
19,CCCCC(CC)C(=O)C(NC(=O)[C@H](CSC(c1ccccc1)(c1ccccc1)c1ccccc1)NC(=O)OC(C)(C)C)C(=O)OC (stereo partly specified),31
20,COc1ccc(CN2CCCN(Cc3cccc(NC(=O)c4ccc5ccccc5c4)c3)CC2)cc1.O=C(O)C(F)(F)F,11
21,COc1cc2c(cc1S(=O)(=O)c1ccc(NC(=O)c3cc4ccccc4s3)cc1)CCN(C)CC2,88
22,N=C1NC(=N)N(OCCCCCCON2C(=N)NC(=N)NC2C=Cc2ccccc2)C(C=Cc2ccccc2)N1 (stereo unspecified),94
23,COc1ccccc1NC(=O)NC1CCN(CCCCCNC(=O)/C=C/c2ccc(Cl)c(Cl)c2)CC1,15
24,Fc1ccc(Nc2ccnc3cc(-c4ccc(CNCCN5CCOCC5)o4)ccc23)c(Cl)c1,99
25,CC(=O)Nc1ccc(CN(Cc2ccc(OC(C)(C)C)cc2)Cc2ccc3c(c2)OCCO3)cc1,75
26,O[C@H]1[C@H](OCc2ccc(-c3ccccc3)cc2)CC[C@@H]1N1CCCCC1,100
